# What was measured:
# Assay in all cases: PBM; 200 nM protein, PBS
# Details in all cases: dsDNA, one strand shown
# HESX1 [1] = target: HESX1 (Homo sapiens, UniProt Q9UBX0 95-180, R165K)
# HESX1 [2] = target: HESX1 (Homo sapiens, UniProt Q9UBX0 95-180)
# HESX1 [3] = target: HESX1 (Homo sapiens, UniProt Q9UBX0 95-180, P111T)
# HESX1 [4] = target: HESX1 (Homo sapiens, UniProt Q9UBX0 95-180, F115L)
# PROP1 [5] = target: PROP1 (Homo sapiens, UniProt O75360 56-141)
# PROP1 [6] = target: PROP1 (Homo sapiens, UniProt O75360 56-141, R99H)
# PROP1 (Homo sapiens, UniProt O75360 56-141, R99H), sequence (O75360 56-141 R99H): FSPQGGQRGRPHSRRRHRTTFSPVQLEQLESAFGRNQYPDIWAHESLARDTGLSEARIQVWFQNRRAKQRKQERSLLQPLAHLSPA
# PROP1 [7] = target: PROP1 (Homo sapiens, UniProt O75360 56-141, F88S)
# PROP1 (Homo sapiens, UniProt O75360 56-141, F88S), sequence (O75360 56-141 F88S): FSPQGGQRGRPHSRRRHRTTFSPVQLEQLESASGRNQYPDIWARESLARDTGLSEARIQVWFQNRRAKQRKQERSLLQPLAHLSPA
# HOXB9 = HOXB9 (Homo sapiens, UniProt P17482 171-250)
# HOXB9, sequence (P17482 171-250): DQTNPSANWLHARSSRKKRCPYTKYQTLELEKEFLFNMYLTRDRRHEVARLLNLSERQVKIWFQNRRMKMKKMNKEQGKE
# SHOX [8] = target: SHOX (Homo sapiens, UniProt O15266 103-189)
# SHOX (Homo sapiens, UniProt O15266 103-189), sequence (O15266 103-189): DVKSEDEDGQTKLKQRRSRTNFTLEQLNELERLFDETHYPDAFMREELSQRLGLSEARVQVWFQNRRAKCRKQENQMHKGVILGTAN
# HOXB6 [9] = target: HOXB6 (Homo sapiens, UniProt P17509 132-218, K202E)
# HOXB6 (Homo sapiens, UniProt P17509 132-218, K202E), sequence (P17509 132-218 K202E): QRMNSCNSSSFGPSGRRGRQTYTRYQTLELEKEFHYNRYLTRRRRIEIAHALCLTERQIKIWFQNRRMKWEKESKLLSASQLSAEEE
# HOXA2 [10] = target: HOXA2 (Homo sapiens, UniProt O43364 129-215, R185T)
# HOXA2 (Homo sapiens, UniProt O43364 129-215, R185T), sequence (O43364 129-215 R185T): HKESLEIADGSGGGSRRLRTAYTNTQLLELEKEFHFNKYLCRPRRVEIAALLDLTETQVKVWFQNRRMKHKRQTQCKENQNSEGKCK
# MSX2 [11] = target: MSX2 (Homo sapiens, UniProt P35548 130-214, R199I)
# MSX2 (Homo sapiens, UniProt P35548 130-214, R199I), sequence (P35548 130-214 R199I): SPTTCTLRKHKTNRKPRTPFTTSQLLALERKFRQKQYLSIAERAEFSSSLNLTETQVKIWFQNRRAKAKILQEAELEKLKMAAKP
# SHOX [12] = target: SHOX (Homo sapiens, UniProt O15266 103-189, R173C)
# SHOX (Homo sapiens, UniProt O15266 103-189, R173C), sequence (O15266 103-189 R173C): as the sequence (O15266 103-189) above, with R71C counted along it
# HOXA2 [13] = target: HOXA2 (Homo sapiens, UniProt O43364 129-215, R185K)
# HOXA2 (Homo sapiens, UniProt O43364 129-215, R185K), sequence (O43364 129-215 R185K): as the sequence (O43364 129-215 R185T) above, with T57K counted along it
# MSX2 [14] = target: MSX2 (Homo sapiens, UniProt P35548 130-214)
# MSX2 (Homo sapiens, UniProt P35548 130-214), sequence (P35548 130-214): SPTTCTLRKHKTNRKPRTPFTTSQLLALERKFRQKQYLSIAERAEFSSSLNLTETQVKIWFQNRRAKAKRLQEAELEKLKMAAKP
# MSX2 [15] = target: MSX2 (Homo sapiens, UniProt P35548 130-214, F161Y)
# MSX2 (Homo sapiens, UniProt P35548 130-214, F161Y), sequence (P35548 130-214 F161Y): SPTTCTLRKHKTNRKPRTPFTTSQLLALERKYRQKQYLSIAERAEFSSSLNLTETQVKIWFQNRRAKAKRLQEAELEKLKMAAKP
# HOXA2 [16] = target: HOXA2 (Homo sapiens, UniProt O43364 129-215, Y150S)
# HOXA2 (Homo sapiens, UniProt O43364 129-215, Y150S), sequence (O43364 129-215 Y150S): as the sequence (O43364 129-215 R185T) above, with Y22S, T57R counted along it
# HOXA2 [17] = target: HOXA2 (Homo sapiens, UniProt O43364 129-215)
# HOXA2 (Homo sapiens, UniProt O43364 129-215), sequence (O43364 129-215): as the sequence (O43364 129-215 R185T) above, with T57R counted along it
# VAX1 = VAX1 (Homo sapiens, UniProt Q5SQQ9 86-172, K157R)
# VAX1, sequence (Q5SQQ9 86-172 K157R): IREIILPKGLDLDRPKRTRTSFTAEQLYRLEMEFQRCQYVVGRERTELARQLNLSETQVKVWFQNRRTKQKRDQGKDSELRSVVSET
# HOXB6 [18] = target: HOXB6 (Homo sapiens, UniProt P17509 132-218)
# HOXB6 (Homo sapiens, UniProt P17509 132-218), sequence (P17509 132-218): as the sequence (P17509 132-218 K202E) above, with E71K counted along it
# PROP1 (Homo sapiens, UniProt O75360 56-141), sequence (O75360 56-141): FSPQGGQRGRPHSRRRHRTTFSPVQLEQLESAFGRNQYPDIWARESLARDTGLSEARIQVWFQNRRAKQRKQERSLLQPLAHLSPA
# HESX1 (Homo sapiens, UniProt Q9UBX0 95-180, F115L), sequence (Q9UBX0 95-180 F115L): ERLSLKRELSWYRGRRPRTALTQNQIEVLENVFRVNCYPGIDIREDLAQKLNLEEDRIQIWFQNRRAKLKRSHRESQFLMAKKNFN
# HESX1 (Homo sapiens, UniProt Q9UBX0 95-180), sequence (Q9UBX0 95-180): as the sequence (Q9UBX0 95-180 F115L) above, with L21F counted along it
# HESX1 (Homo sapiens, UniProt Q9UBX0 95-180, P111T), sequence (Q9UBX0 95-180 P111T): as the sequence (Q9UBX0 95-180 F115L) above, with P17T, L21F counted along it
# HESX1 (Homo sapiens, UniProt Q9UBX0 95-180, R165K), sequence (Q9UBX0 95-180 R165K): as the sequence (Q9UBX0 95-180 F115L) above, with L21F, R71K counted along it
sequence,measurement,setting,value
CCAGCGCG,binding signal,HESX1 [1],"6.43 upbm affinity estimate (log intensity, higher = more binding, comparable within an allelic series)"
same,binding signal,HESX1 [2],"6.41 upbm affinity estimate (log intensity, higher = more binding, comparable within an allelic series)"
same,binding signal,HESX1 [3],"6.49 upbm affinity estimate (log intensity, higher = more binding, comparable within an allelic series)"
same,binding signal,HESX1 [4],"6.43 upbm affinity estimate (log intensity, higher = more binding, comparable within an allelic series)"
CCCGGCGG,binding signal,PROP1 [5],"6.68 upbm affinity estimate (log intensity, higher = more binding, comparable within an allelic series)"
same,binding signal,PROP1 [6],"6.68 upbm affinity estimate (log intensity, higher = more binding, comparable within an allelic series)"
same,binding signal,PROP1 [7],"6.39 upbm affinity estimate (log intensity, higher = more binding, comparable within an allelic series)"
CACTTATA,binding signal,HOXB9,"10.4 upbm affinity estimate (log intensity, higher = more binding, comparable within an allelic series)"
CTAATTGC,binding signal,HESX1 [1],"12.3 upbm affinity estimate (log intensity, higher = more binding, comparable within an allelic series)"
same,binding signal,SHOX [8],"11.8 upbm affinity estimate (log intensity, higher = more binding, comparable within an allelic series)"
same,binding signal,HOXB6 [9],"9.81 upbm affinity estimate (log intensity, higher = more binding, comparable within an allelic series)"
same,binding signal,HESX1 [2],"12.5 upbm affinity estimate (log intensity, higher = more binding, comparable within an allelic series)"
same,binding signal,HOXA2 [10],"13.1 upbm affinity estimate (log intensity, higher = more binding, comparable within an allelic series)"
same,binding signal,MSX2 [11],"13 upbm affinity estimate (log intensity, higher = more binding, comparable within an allelic series)"
same,binding signal,SHOX [12],"9.34 upbm affinity estimate (log intensity, higher = more binding, comparable within an allelic series)"
same,binding signal,HOXA2 [13],"13.5 upbm affinity estimate (log intensity, higher = more binding, comparable within an allelic series)"
same,binding signal,MSX2 [14],"14 upbm affinity estimate (log intensity, higher = more binding, comparable within an allelic series)"
same,binding signal,PROP1 [5],"11.2 upbm affinity estimate (log intensity, higher = more binding, comparable within an allelic series)"
same,binding signal,PROP1 [6],"11.5 upbm affinity estimate (log intensity, higher = more binding, comparable within an allelic series)"
same,binding signal,HESX1 [3],"10.9 upbm affinity estimate (log intensity, higher = more binding, comparable within an allelic series)"
same,binding signal,PROP1 [7],"7.41 upbm affinity estimate (log intensity, higher = more binding, comparable within an allelic series)"
same,binding signal,MSX2 [15],"13.6 upbm affinity estimate (log intensity, higher = more binding, comparable within an allelic series)"
same,binding signal,HESX1 [4],"7.52 upbm affinity estimate (log intensity, higher = more binding, comparable within an allelic series)"
same,binding signal,HOXA2 [16],"10.7 upbm affinity estimate (log intensity, higher = more binding, comparable within an allelic series)"
same,binding signal,HOXA2 [17],"12.6 upbm affinity estimate (log intensity, higher = more binding, comparable within an allelic series)"
same,binding signal,VAX1,"12.8 upbm affinity estimate (log intensity, higher = more binding, comparable within an allelic series)"
same,binding signal,HOXB6 [18],"11.8 upbm affinity estimate (log intensity, higher = more binding, comparable within an allelic series)"
CGGACCCG,binding signal,HOXB6 [9],"8.97 upbm affinity estimate (log intensity, higher = more binding, comparable within an allelic series)"
same,binding signal,HOXB6 [18],"9 upbm affinity estimate (log intensity, higher = more binding, comparable within an allelic series)"
CCGCGTCG,binding signal,HESX1 [1],"6.63 upbm affinity estimate (log intensity, higher = more binding, comparable within an allelic series)"
same,binding signal,HESX1 [2],"6.33 upbm affinity estimate (log intensity, higher = more binding, comparable within an allelic series)"
same,binding signal,HESX1 [3],"6.49 upbm affinity estimate (log intensity, higher = more binding, comparable within an allelic series)"
same,binding signal,HESX1 [4],"6.48 upbm affinity estimate (log intensity, higher = more binding, comparable within an allelic series)"
GCCACTTA,binding signal,HOXB9,"10.1 upbm affinity estimate (log intensity, higher = more binding, comparable within an allelic series)"
ACGCGCAG,binding signal,SHOX [8],"7.05 upbm affinity estimate (log intensity, higher = more binding, comparable within an allelic series)"
same,binding signal,SHOX [12],"7.17 upbm affinity estimate (log intensity, higher = more binding, comparable within an allelic series)"
AATTAGCT,binding signal,HESX1 [1],"11.6 upbm affinity estimate (log intensity, higher = more binding, comparable within an allelic series)"
same,binding signal,SHOX [8],"11.7 upbm affinity estimate (log intensity, higher = more binding, comparable within an allelic series)"
same,binding signal,HESX1 [2],"11.6 upbm affinity estimate (log intensity, higher = more binding, comparable within an allelic series)"
same,binding signal,MSX2 [11],"12.3 upbm affinity estimate (log intensity, higher = more binding, comparable within an allelic series)"
same,binding signal,SHOX [12],"9.43 upbm affinity estimate (log intensity, higher = more binding, comparable within an allelic series)"
same,binding signal,MSX2 [14],"13.3 upbm affinity estimate (log intensity, higher = more binding, comparable within an allelic series)"
same,binding signal,PROP1 [5],"11 upbm affinity estimate (log intensity, higher = more binding, comparable within an allelic series)"
same,binding signal,PROP1 [6],"10.9 upbm affinity estimate (log intensity, higher = more binding, comparable within an allelic series)"
same,binding signal,HESX1 [3],"10.4 upbm affinity estimate (log intensity, higher = more binding, comparable within an allelic series)"
same,binding signal,PROP1 [7],"7.6 upbm affinity estimate (log intensity, higher = more binding, comparable within an allelic series)"
same,binding signal,MSX2 [15],"12.9 upbm affinity estimate (log intensity, higher = more binding, comparable within an allelic series)"
same,binding signal,HESX1 [4],"7.79 upbm affinity estimate (log intensity, higher = more binding, comparable within an allelic series)"
same,binding signal,VAX1,"12.4 upbm affinity estimate (log intensity, higher = more binding, comparable within an allelic series)"
CCGGAGCC,binding signal,HOXB6 [9],"8.96 upbm affinity estimate (log intensity, higher = more binding, comparable within an allelic series)"
same,binding signal,HOXB6 [18],"8.93 upbm affinity estimate (log intensity, higher = more binding, comparable within an allelic series)"
ACGGCTGG,binding signal,PROP1 [5],"6.59 upbm affinity estimate (log intensity, higher = more binding, comparable within an allelic series)"
same,binding signal,PROP1 [6],"6.78 upbm affinity estimate (log intensity, higher = more binding, comparable within an allelic series)"
same,binding signal,PROP1 [7],"6.67 upbm affinity estimate (log intensity, higher = more binding, comparable within an allelic series)"
CGGGCTCC,binding signal,HOXB6 [9],"8.71 upbm affinity estimate (log intensity, higher = more binding, comparable within an allelic series)"
same,binding signal,HOXA2 [10],"6.41 upbm affinity estimate (log intensity, higher = more binding, comparable within an allelic series)"
same,binding signal,HOXB9,"7.77 upbm affinity estimate (log intensity, higher = more binding, comparable within an allelic series)"
same,binding signal,MSX2 [11],"9.06 upbm affinity estimate (log intensity, higher = more binding, comparable within an allelic series)"
same,binding signal,HOXA2 [13],"9.88 upbm affinity estimate (log intensity, higher = more binding, comparable within an allelic series)"
same,binding signal,MSX2 [14],"8.79 upbm affinity estimate (log intensity, higher = more binding, comparable within an allelic series)"
same,binding signal,MSX2 [15],"8.87 upbm affinity estimate (log intensity, higher = more binding, comparable within an allelic series)"
same,binding signal,HOXA2 [16],"10.2 upbm affinity estimate (log intensity, higher = more binding, comparable within an allelic series)"
same,binding signal,HOXA2 [17],"6.39 upbm affinity estimate (log intensity, higher = more binding, comparable within an allelic series)"
same,binding signal,VAX1,"6.27 upbm affinity estimate (log intensity, higher = more binding, comparable within an allelic series)"
same,binding signal,HOXB6 [18],"8.31 upbm affinity estimate (log intensity, higher = more binding, comparable within an allelic series)"

# From PMC11006913
